About 14,000 (4.5%) of roughly 310,000 compounds showed an effect of 50% or more. Effects have a minus sign here. The sample holds strong results, similar compounds and a random draw of the others, so the mix is not that of the screen.
Molecular target: human ether-à-go-go-related gene (hERG) potassium channel (human, UniProt Q12809)
Test: primary screen, population patch clamp on CHO cells stably expressing hERG; higher = less effect of the substance
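Further: peak tail current of the secondary pulse compared with the same well before compound.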

Chain of human ether-à-go-go-related gene (hERG) potassium channel (Q12809 whole entry, looked up): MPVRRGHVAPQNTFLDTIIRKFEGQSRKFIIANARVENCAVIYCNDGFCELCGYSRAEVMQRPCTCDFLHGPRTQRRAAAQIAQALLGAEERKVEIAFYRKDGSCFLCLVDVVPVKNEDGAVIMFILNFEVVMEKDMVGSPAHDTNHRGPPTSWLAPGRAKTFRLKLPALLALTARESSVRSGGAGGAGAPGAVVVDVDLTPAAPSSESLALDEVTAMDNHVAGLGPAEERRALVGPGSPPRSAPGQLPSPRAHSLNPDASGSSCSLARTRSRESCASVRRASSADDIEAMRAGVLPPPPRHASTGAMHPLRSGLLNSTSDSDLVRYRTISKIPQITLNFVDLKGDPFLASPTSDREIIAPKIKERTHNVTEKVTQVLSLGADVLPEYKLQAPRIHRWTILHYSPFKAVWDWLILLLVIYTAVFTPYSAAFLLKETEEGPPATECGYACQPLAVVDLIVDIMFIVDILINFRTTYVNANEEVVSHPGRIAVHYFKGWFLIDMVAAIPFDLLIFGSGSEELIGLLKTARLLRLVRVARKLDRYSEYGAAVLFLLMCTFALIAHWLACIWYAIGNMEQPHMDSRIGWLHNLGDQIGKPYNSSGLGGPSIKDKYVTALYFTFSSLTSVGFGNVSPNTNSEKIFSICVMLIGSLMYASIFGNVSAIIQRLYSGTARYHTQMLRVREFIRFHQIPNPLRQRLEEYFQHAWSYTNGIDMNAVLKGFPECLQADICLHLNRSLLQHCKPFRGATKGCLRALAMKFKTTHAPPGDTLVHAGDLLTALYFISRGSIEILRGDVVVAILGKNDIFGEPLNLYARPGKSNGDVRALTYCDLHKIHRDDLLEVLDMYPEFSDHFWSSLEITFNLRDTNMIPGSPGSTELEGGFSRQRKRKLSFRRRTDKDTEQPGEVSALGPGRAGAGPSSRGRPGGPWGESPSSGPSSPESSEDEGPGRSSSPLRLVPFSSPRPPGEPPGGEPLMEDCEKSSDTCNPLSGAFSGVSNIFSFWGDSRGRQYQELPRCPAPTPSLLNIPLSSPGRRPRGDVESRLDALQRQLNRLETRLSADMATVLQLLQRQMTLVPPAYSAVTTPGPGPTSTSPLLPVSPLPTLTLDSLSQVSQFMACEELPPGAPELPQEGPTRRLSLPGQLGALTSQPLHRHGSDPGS

Row | SMILES | hERG current change (%, negative = inhibition) at 10uM
1 | COc1ccc(N2C(=O)CCC(C(=O)N3CCC(C(N)=O)CC3)C2c2ccc(F)cc2)cc1 (stereo not shown) | -2.18%
2 | CCc1nnc(NC(=O)CCS(=O)(=O)c2ccccc2)s1 | 23.8%
3 | CC1CCC(C(C)C)C(OC(=O)COC(=O)c2ccc(N)cc2)C1 (stereo not shown) | 6.47%
4 | Cc1noc(C)c1C(=O)Nc1nc(-c2cccs2)cs1 | -56.9%
5 | COc1cccc(CN(C)C(=O)c2cccnc2SC)c1OC | 9.74%
6 | COc1ccc(NC(=O)NCCN2CCN(c3cc(OC)ccc3OC)CC2)cc1 | -2.75%
7 | CC(=O)C1=C(O)C(=O)N(c2cccc(Br)c2)C1c1ccccc1Cl (stereo not shown) | -4.7%
8 | COc1ccc(OC)c(-c2csc(NC(=O)Cc3ccccc3OC)n2)c1 | -0.305%
9 | CO/N=C/C(C#N)=C/c1cc(C(=O)c2ccccc2)cn1C | 18.4%
10 | COc1cc(-c2nc3ccc4ccccc4c3c3c2CCC3)ccc1O | 13.8%
11 | Fc1ccc(NC(=S)NC2CC3CCCC(C2)N3Cc2cccs2)cc1 (stereo not shown) | -59.5%
12 | NC(=O)c1oc2ccccc2c1NC(=O)c1ccc(F)cc1 | 10.9%
13 | CCCN1CCN(CCCNC(=O)Cn2nc(-c3ccc(C)cc3)ccc2=O)CC1 | -24.6%
14 | Cc1cc(-n2c(SCc3ccccc3F)nc3n[nH]c(C)c3c2=N)ccc1Cl | 15.8%
15 | Cc1ccc(SCc2cc(=O)[nH]c(N3CCCCC3)n2)cc1 | -8.62%
16 | CC(OC(=O)CSc1ccc([N+](=O)[O-])cc1)C(=O)NC1CC1 (stereo not shown) | -14.7%
17 | O=C(CC(NS(=O)(=O)c1ccc(Cl)cc1)c1ccco1)NC1CCCC1 (stereo not shown) | -8%
18 | Cc1ccsc1C(=O)C1CCCN(CCO)C1 (stereo not shown) | 5.34%
19 | c1ccc(Cn2cc(CSc3ccccc3)nn2)cc1 | -11%
20 | CCOC(=O)N1CCN(C(=O)CSCC(=O)Nc2nc(-c3cccs3)cs2)CC1 | -31.4%
21 | Cc1cc(NC(=O)CCCC(=O)OCC(F)(F)C(F)F)cc(C)c1C(=O)O | 20.1%
22 | COc1ccc(C(CNC(=O)C(C)(C)Oc2ccc(Cl)cc2)N2CCCCC2)cc1 (stereo not shown) | -53.8%
23 | O=C(/C=C/c1ccccc1Cl)c1ccccc(=O)c1O | -1.72%
24 | CN(Cc1ccccc1NS(=O)(=O)c1ccc2ccccc2c1)C1CCCCC1.Cl | 7.73%
25 | Cc1cccc(OCCCC(=O)NCc2ccco2)c1 | 2.27%
26 | CCOc1ccc(S(=O)(=O)NC(C)C(=O)NCc2ccc3c(c2)OCO3)cc1 (stereo not shown) | 2.83%
27 | CCCCN(C)S(=O)(=O)c1cc(Br)cc2c1N(C(=O)C1CC1)CC2 | -51.6%
28 | COc1ccc(C(=O)/C(=C/N(C)C)S(=O)(=O)c2ccccc2)cc1 | 10.8%

Row | SMILES | hERG current change (%, negative = inhibition) at 10uM
29 | O=S(=O)(Nc1ccccn1)c1ccc(Cl)c2ccccc12 | 19.5%
30 | COC(=O)/C=c1\sc2ncnn2c1=O | 3.63%
31 | COc1cc(C2Nc3cccc4cccc(c34)N2)ccc1OC(C)=O | 11.2%
32 | COCCCn1c(C(=O)N2CCOCC2)cc2c(=O)n3cccc(C)c3nc21 | -11.4%
33 | COC(=O)c1cc(NC(=O)c2cccnc2)ccc1N1CCOCC1 | 13.9%
34 | Cc1ccc(-n2nc3c(c2NC(=O)c2ccc4c(c2)OCO4)CS(=O)C3)cc1 (stereo not shown) | 7.09%
35 | Cc1cccc(N2CCN(S(=O)(=O)c3c(C)[nH]c(C)c3C(=O)N3CCCC3)CC2C)c1 (stereo not shown) | -19.2%
36 | c1ccc(-n2nnc3ccccc32)nc1 | 3.7%
37 | O=C(Cn1nnc(-c2ccccc2NC(=O)c2ccccc2)n1)Nc1ccc2c(c1)OCCO2 | 1.49%
38 | Cc1nc(C)c(-c2csc(Nc3ccc(F)cc3)n2)s1 | -25.1%
39 | O=C(CCc1ccccc1)N1CCN(c2ccc([N+](=O)[O-])cc2)CC1 | -73.1%
40 | O=C(N/N=C/C=C/c1ccccc1)c1cnccn1 | 6.57%
41 | O=C(NCCN1CCOCC1)c1c(O)nc2ccccn2c1=O | 10.9%
42 | Cc1ccc(-n2cnc3ncnc(-c4ccccc4)c32)cc1 | -6.83%
43 | CCOC(=O)N1CCN(c2cc3nccnc3cc2F)CC1 | -12.5%
44 | COc1ccc(CCC(=O)OCC(=O)c2c(N)n(CC(C)C)c(=O)n(C)c2=O)cc1 | -33.4%
45 | Cc1cc(OCC(=O)Nc2ccc(CN3CCOCC3)cc2)ccc1Cl | -51.8%
46 | CNC(=O)C1CCN(S(=O)(=O)c2c(C)noc2/C=C/c2ccccc2F)CC1 | 11.4%
47 | O=C(CCC(=O)N1CCOc2ccccc21)NCCCN1CCN(Cc2ccccc2)CC1 | -79.8%
48 | O=C(c1cc2ccccc2oc1=O)N(Cc1cccs1)Cc1cccs1 | -14.4%
49 | Cc1ccc(OCC(=O)Nc2ccc3c(c2)nc(CCN2CCCCC2)n3C)cc1 | -82.3%
50 | O=C(CN1CCN(Cc2cccc(F)c2)CC1)Nc1ccccc1F | -55.9%
51 | O=C(CN1C(=O)NC2(CCCCCC2)C1=O)Nc1ccc(S(=O)(=O)N2CCOCC2)cc1 | 9.75%
52 | Cc1ccc(OCCC(=O)Nc2ccc(F)c(Cl)c2)cc1 | 5.65%
53 | CCN(CC)CCCN=Cc1c(O)n(-c2c(C)cccc2C)c(=O)c2ccccc12 | -34.2%
54 | CS(=O)(=O)Nc1cccc(C(=O)OCCCOc2ccc(F)cc2)c1 | -54.5%
55 | CCN(Cc1ccncc1)Cc1ccc(Br)cc1.O=C(O)C(=O)O | -5.38%

— paper PMC4336329 (PLoS ONE, 2015)
